Assay outcomes as filed in PubChem BioAssay.
D3 ag: qHTS of D3 Dopamine Receptor Agonist: qHTS; D(3) dopamine receptor (Homo sapiens), P35462; D3R DiscoveRx beta-arrestin cells, luminescence, 90 min; max activation, %; actives 0.58% (n = 410,000); AID 652048, 2013; in the data active = max activation above about 30%; also: 0% is about no effect
Target sequence (P35462 whole entry, looked up): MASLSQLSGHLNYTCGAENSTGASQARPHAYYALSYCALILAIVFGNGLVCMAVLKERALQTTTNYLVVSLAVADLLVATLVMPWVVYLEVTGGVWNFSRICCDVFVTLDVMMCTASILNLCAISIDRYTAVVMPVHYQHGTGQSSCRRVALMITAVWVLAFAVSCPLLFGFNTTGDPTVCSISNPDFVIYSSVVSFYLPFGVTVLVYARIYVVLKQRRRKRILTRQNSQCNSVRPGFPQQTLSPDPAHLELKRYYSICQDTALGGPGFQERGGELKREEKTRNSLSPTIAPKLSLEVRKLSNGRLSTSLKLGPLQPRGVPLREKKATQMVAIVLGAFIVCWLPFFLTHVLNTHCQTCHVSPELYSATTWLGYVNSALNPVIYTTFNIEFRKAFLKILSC
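Agonist mode: compounds and dopamine controls were applied to plated cells for 90 min at 37 degrees C after an overnight attachment at 1500 cells/well. Luminescent read-out followed 30 - 60 minutes at room temperature with DiscoveRx detection reagent.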
TSHR antagonist: Antagonists of the Thyroid Stimulating Hormone Receptor: HTS campaign. Thyrotropin receptor (Homo sapiens), P16473. TSHR-expressing cells, TSH-stimulated cAMP HTRF, 2 h; active compounds read low. activity change, negative = inhibition, % at 11.5 µM. actives 0.2% (n = 330,000);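 active = activity change below a set negative limit, meaning inhibition stronger than a set level, cut at about -70% in these data; inconclusive = activity change between two set negative limits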; also: % is scaled to controls: 0 for no effect and ±100 for the full control effect
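Freshly harvested TSHR cells receive pin-tooled compound, then EC80 TSH at 4nM final. After 2 hours at 37 deg C, antibody in lysis buffer and cAMP-d2 are added; 30 minutes at ambient temperature precede the HTRF read.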
DRD3 antagonist: qHTS of D3 Dopamine Receptor Antagonist: qHTS; D3R cells, DiscoveRx beta-arrestin luminescence, antagonist mode; active compounds read low; D(3) dopamine receptor (Homo sapiens), P35462; AID 652054, 2013; actives 2.5% (n = 360,000); max response, negative = inhibition, %; in the data active = max response below about -50%; inconclusive = no clear call, values can overlap the other calls; also: % is scaled to controls: 0 for no effect and ±100 for the full control effect
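Cells expressing the human receptor were seeded at 1500 cells/well, incubated overnight at 37 degrees C in 5% CO2, then exposed to library compounds with dopamine controls for 90 minutes at 37 degrees C before luminescent detection.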
B2AR arrestin: qHTS assay of beta-arrestin-biased ligands of beta2-adrenergic receptor. Potency, µM (doses to about 46.1 µM), for the others: top-dose activation, most hits filed as activators. actives 0.02% (n = 330,000). beta-arrestin recruitment to beta2AR, cell-based reporter; active = well fitted activation curve with a large enough effect; inconclusive = small, poorly fitted or top-dose-only effect;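 also: potency is read from the fitted curve at half-maximal effect; 0% = DMSO controls and full agonism = EC100 isoproterenol or metaproterenol; nearly all actives have a fitted effect of over 65% in size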
* = called active by the depositor; u = inconclusive; x = no result given; ! = not active in a repeat. Rows were chosen to be rich in hits. Some 2.9% of all compounds tested hit in one or more screens of this group.

SMILES	D3 ag	TSHR antagonist	DRD3 antagonist	B2AR arrestin
CCOc1cccc2c1OC1(C)CC2NC(=O)N1c1cccc(F)c1 (stereo not given)	5	5	-51*	0%
COc1cc(/C=C2\COC/C(=C\c3cc(OC)c(OC)c(OC)c3)C2=O)cc(OC)c1OC	-12	-24	-63*	u
CC(=O)Oc1ccc2c(c1)C(=O)CCCCCC(=O)O2	0	x	-70*	x
O=C(CC(=O)c1ccccc1)CC(O)(C=Cc1ccccc1)c1ccccc1 (stereo not given)	-5	x	-21	x
COC(=O)c1[nH]c2ccccc2c1NC(=O)CCN1CCSCC1	1	-12	-57*	0%
O=C(OCn1ncc(Cl)c(Cl)c1=O)c1ccccc1Cl	-9	u	-70*	0%
CC(C)(C)n1cnc2cc(NS(=O)(=O)c3ccccc3)ccc21	-3	23	10	0%
O=C(NC(c1ccc(Cl)cc1)c1cnccn1)C1CCN(CCOc2ccc(F)cc2)CC1 (stereo not given)	-26	x	u	x
Cc1ccc2[nH]c3nc(SCCN4CCOCC4)nnc3c2c1	-3	-4	-57*	0%
CC(=O)c1cc(-c2ccccc2)n(CCC(=O)Nc2nc3c(C)cccc3s2)c1C	1	x	x	x
CCOCCc1nn2c(=O)cc(COC(=O)COc3ccccc3Cl)nc2s1	9	x	x	x
CCCCNCC(O)(c1ccc(Cl)cc1)c1ccc(Cl)cc1	-27	-1	-87*	0%
CCc1cccc(C)c1NC(=O)CSc1nc2ccccc2nc1Cc1ccccc1	-4	x	x	x
O=C(/C=C/c1ccc(Cl)cc1Cl)NC(=S)Nc1ccc(CN2CCOCC2)cc1	-30	30	-83*	0%
COc1ccc(C2CC=C(C(C)=O)CN2S(=O)(=O)c2ccc(Cl)cc2)cc1 (stereo not given)	3	x	-9	x
CN(N=Nc1ccc([N+](=O)[O-])cc1)c1ccccc1	-1	-14	12	0%
OCCCn1c(C2CCCN2c2nc(-c3ccc(F)cc3)cs2)nc2cc(Cl)c(Cl)cc21 (stereo not given)	-44	x	-56*	x
CCc1nn(C(C)C(=O)NCCN2CCCCCC2)c(=O)c2cc3occc3n12 (stereo not given)	-18	14	-14	-1%
Cc1ccc(S(=O)(=O)NC(=O)c2ccc(Br)o2)c(C)c1	3	4	u	-4%
CCc1ccc(NC(=O)CN2C(C(=O)OC)=C(c3ccccc3)c3ccccc3S2(=O)=O)cc1	9	x	x	x
CC1=C(C(=O)OC2CCCCCC2)C(c2cccc(Cl)c2)CC(=O)N1 (stereo not given)	3	x	x	x
O=C(O)c1ccc2c(=O)n3c(nc2c1)/C(=C/c1ccc(C(F)(F)F)cc1)CC3	2	-10	-5	0%
Cc1cc(N/N=C/c2ccccc2O)nc(-c2ccccc2O)n1	-1	-13	-131*	-1%
Cc1oc(-c2ccccc2F)nc1CS(=O)(=O)CC(=O)NCCCN1CCc2ccccc2C1	-13	-5	-77*	0%
Cn1c(=O)c2sccc2n2c(CCC(=O)N3CCN(c4cccc(Cl)c4)CC3)nnc12	-13	x	x	x
SMILES	D3 ag	TSHR antagonist	DRD3 antagonist	B2AR arrestin
C[C@H](CO)N1C[C@H](C)[C@H](CN(C)Cc2ccccc2)Oc2c(NC(=O)Nc3ccc(F)cc3)cccc2C1=O	-6	-1	u	0%
CC1=C(C)CS(=O)N(S(=O)(=O)c2ccc(Cl)cc2)C1 (stereo not given)	-3	-19	-88*	0%
Cc1nnc(NC(=O)c2nc(SC(C)C)ncc2Cl)s1	-3	x	x	x
CCCS(=O)(=O)NC(=O)C1(C)CCCN(C(=O)c2cc(C)nn2C(C)(C)C)C1 (stereo not given)	3	x	4	x
Cc1cc(=O)n(C(NC(=O)c2ccccc2)C(=O)c2ccccc2)cn1 (stereo not given)	65*	3	101	5%
COc1ccc(CCNC(=O)CCCn2nc(C)c3sc4ccccc4c3c2=O)c(OC)c1	5	x	x	x
CCN1CCCC1CNC(=O)c1ccc(Sc2ccc(F)cc2)c([N+](=O)[O-])c1 (stereo not given)	-8	18	-77*	-1%
C=CCC[C@@H](Cc1ccc(F)cc1)C(=O)OC[C@H](Cc1c[nH]c2ccccc12)NC(=O)[C@@H](CC=C)CC(=O)N[C@H](CO)Cc1ccccc1	31*	-10	42	-1%
NC(=O)CC(NC(=O)Cc1cccc2ccccc12)c1ccc(NCc2ccccc2)c([N+](=O)[O-])c1 (stereo not given)	-15	4	-51*	0%
CNC(C)[C@@H]1CC[C@@H](N)[C@@H](O[C@H]2[C@H](O)[C@@H](O[C@H]3OC[C@](C)(O)[C@H](NC)[C@H]3O)[C@H](N)C[C@@H]2N)O1 (stereo not given in full)	3	x	x	x
Cc1ccc(NC(=O)Cn2cc(S(=O)(=O)NC(C)C)c(S(=O)(=O)NC(C)C)c2)cc1Cl	2	x	x	x
Cc1ccc(S(=O)(=O)Nc2ccc(NC(=O)CN3CCCCC3)cc2)cc1	-10	-1	-60*	0%
Cc1ccc(S(=O)(=O)N2CCCC(C(=O)NC3CCCC3)C2)cc1Cl (stereo not given)	-8	-84*	2	-1%
OC1(C#Cc2c(-c3ccsc3)oc3ccc(N4CCOCC4)cc23)CCCCC1	2	x	62	x
Cc1ccc(NC(=S)N(CCCN2CCN(C)CC2)Cc2cccs2)cc1	-4	39	-2	-1%
COc1ccc(C2C(C(=O)c3cccs3)=C(O)C(=O)N2c2nnc(C)s2)cc1OC (stereo not given)	2	17	-10	0%
CCCCCSc1nc2sc3c(c2c(=O)n1-c1ccccc1)CCN(C(C)=O)C3	1	x	x	x
COc1ccccc1/C=C/CN1CCC(Oc2ccc(C(=O)N3CCCC3)cc2)CC1	-13	33	-68*	0%
NC(=O)CC(NC(=O)Cc1cccc2ccccc12)c1ccc(NC2CCCCCCC2)c([N+](=O)[O-])c1 (stereo not given)	-35	18	-61*	0%
Cc1ccccc1OCC(O)CN1CCC(C)CC1 (stereo not given)	-12	4	-60*	0%
COc1cccc(NC(=O)c2sc(-n3nc(C)c(Cc4ccccc4Cl)c3C)nc2C)c1	-15	x	x	x
CCOC(=O)[C@@H]1[C@H]2COc3ccc(Br)cc3[C@H]2N2C(=O)N(c3ccc(OC)cc3)C(=O)[C@]12C	-14	6	-62*	0%
CC1CCN(CCC(=O)Nc2ccc3c(c2)CCC3)CC1	-30	17	-59*	-1%
FC(F)(F)c1nc(-c2cccs2)ncc1-c1nnnn1-c1ccc(Cl)cc1	29	-72*	-19	0%
CCn1c(=O)n(-c2ccc3c(c2)OCO3)c2nc(-c3cc(OC)ccc3OC)nc(C(N)=O)c21	-13	x	x	x
COc1cccc(OC)c1C(=O)Nc1ccc2c(c1)N(S(=O)(=O)c1cccs1)CCC2	-1	-112*	-16	0%
CN(C)CCOCCSc1ccc(Cl)cc1	-28	16	-86*	0%
CCC(C)NS(=O)(=O)c1ccc(N2CCCCS2(=O)=O)cc1 (stereo not given)	-8	x	x	x
CC(=O)Nc1cc2c(cc1[N+](=O)[O-])-c1ccccc1C2O (stereo not given)	-12	x	-15	x
